Measured values reported in PubChem BioAssay (Tox21).
Records with an inconclusive call do not appear. Activity calls are given as the source filed them. Unless noted, calls follow the shape of the full dose curve.

Columns and labels:
[1] = Nuclear factor erythroid 2-related factor 2/antioxidant responsive element (Nrf2/ARE) small molecule agonists: qHTS cell viability counter screen in human keratinocytes (AID 1919968; active = well fitted curve in the direction sought with a large enough effect in the repeat runs; an effect the other way counts as inactive or inconclusive; also: nearly all actives have a fitted effect of over 55% in size)
Procedure, shortened: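 Parallel cytotoxicity read: KeratinoSens HaCaT cells, compound treatment 23 h, viability by CellTiter-Fluor fluorescence 1 h post-reagent.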

[2] = molecular target: Gonadotropin-releasing hormone receptor (Homo sapiens) (UniProt P30968); assay: Human gonadotropin-releasing hormone receptor (GnRHR) small molecule agonists, calcium flux assay in GnRHR-HEK293 cells (AID 1920063); also: nearly all actives have a fitted effect of over 35% in size
Procedure, shortened: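 Calcium flux, agonist mode, human GnRHR stably integrated in HEK293; dye 1 h at 37 C before compound; Ex/Em=480/540 kinetic read, 3 min; 15 concentrations, triplicate.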

[3] = molecular target: KiSS-1 receptor (Homo sapiens) (UniProt Q969F8); assay: Human kisspeptin (KISS1R) small molecule agonists, calcium flux assay in KISS1R-HEK293 cells (AID 1920064; active = well fitted curve in the direction sought with a large enough effect in the repeat runs; an effect the other way counts as inactive or inconclusive)
Procedure, shortened: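 Triplicate 15-concentration series were applied to dye-loaded human KISS1R HEK293 cells, and agonist-evoked calcium fluorescence was captured for 3 min.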

[4] = G protein-coupled receptor (GPCR) small molecule agonists, calcium flux assay: HEK293 wild type cell line counter screen (AID 1920065)
Procedure, shortened: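 Non-specific calcium responders were flagged by adding DMSO-dissolved compounds to dye-loaded cells and reading 480/540 nm fluorescence each second for 3 min; ATP served as positive control.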

[5] = p53 small molecule agonists, cell-based qHTS assay with human liver microsomes (AID 1963577);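 also: p53 response element beta-lactamase reporter cells with liver microsomes plus NADPH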
Procedure, shortened: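 16 h, 37 C exposure of p53RE-bla cells to compounds with human liver microsomes and NADPH (0.5 mg/mL final each); detection via LiveBLAzer mixture, 2 h dark at room temperature.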

[6] = p53 small molecule agonists, cell-based qHTS assay with rat liver microsomes (AID 1963578)
Procedure, shortened: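 With rat liver microsomes and NADPH present (0.5 mg/mL final each), p53RE-bla cells are treated with compound for 16 h at 37 C. LiveBLAzer detection mixture is then applied for 2 h at room temperature in the dark.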

[7] = p53 small molecule agonists, cell-based qHTS assay with human liver microsomes: qHTS cell viability counter screen (AID 1963579); also: nearly all actives have a fitted effect of over 45% in size
Procedure, shortened: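 In this multiplexed counter screen, the reporter plates were subsequently treated with CellTiter-Glo so that cell viability, reflected by luminescence, could be recorded for p53RE-bla cells dosed 16 h with compounds under microsomal activation (HLM and NADPH).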

[8] = p53 small molecule agonists, cell-based qHTS assay with rat liver microsomes: qHTS cell viability counter screen (AID 1963580); also: nearly all actives have a fitted effect of over 45% in size
Procedure, shortened: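 Cytotoxicity counter screen: intracellular ATP read by CellTiter-Glo luminescence in the p53 reporter wells. HCT-116 p53RE-bla cells were treated for 16 h at 37 C alongside rat liver microsomes and NADPH, each 0.5 mg/mL final.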

[9] = p53 small molecule agonists, cell-based qHTS assay: qHTS cell viability counter screen (AID 1963581); also: nearly all actives have a fitted effect of over 45% in size
Procedure, shortened: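 Multiplexed with the reporter read, a CellTiter-Glo step (30 min, room temperature) gauges ATP-based viability of HCT-116 p53RE-bla cells after 16 h compound incubation at 37 C.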

[10] = p53 small molecule agonists, cell-based qHTS assay (AID 1963582; active = well fitted activation curve with a large enough effect in the signal ratio in the repeat runs, not every such curve was filed as active; the % refers to the signal ratio)
Procedure, shortened: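 Beta-lactamase reporter cells (p53RE-bla) treated with compounds for 16 h at 37 C; FRET substrate, 2 h, room temperature; fluorescence intensity.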

[11] = molecular target: 5-hydroxytryptamine receptor 2A (Homo sapiens) (UniProt P28223); assay: 5-hydroxytryptamine receptor 2A (HTR2A) small molecule antagonists, cell-based qHTS assay (AID 1963586); also: nearly all actives have a fitted effect of over 45% in size
Procedure, shortened: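 CHO cells stably expressing human HTR2A were plated for 18 h at 37 C, then loaded with calcium dye for 1 h. Compounds were preincubated 5 min at room temperature before DOI (4 nM solution) was added. Kinetic fluorescence was read for 3 min.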

[12] = molecular target: 5-hydroxytryptamine receptor 2A (Homo sapiens) (UniProt P28223); assay: 5-hydroxytryptamine receptor 2A (HTR2A) small molecule agonists, cell-based qHTS assay (AID 1963587); also: nearly all actives have a fitted effect of over 30% in size
Procedure, shortened: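 Kinetic calcium-flux fluorescence (2 min, 1 sec intervals) after compound addition in agonist mode. HTR2A-CHO cells were cultured 18 h, then dye-loaded 1 h at 37 C.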

[13] = molecular target: Muscarinic acetylcholine receptor M1 (Homo sapiens) (UniProt P11229); assay: Cholinergic receptor muscarinic 1 (CHRM1) small molecule antagonists, cell-based qHTS assay (AID 1963588); also: nearly all actives have a fitted effect of over 40% in size
Procedure, shortened: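 Compounds were tested at 15 concentrations in three independent runs. Dye-loaded CHRM1-CHO cells were exposed 5 min at room temperature before stimulation by acetylcholine added at 50nM. Intracellular calcium was read kinetically on FDSS for 3 min.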

[14] = molecular target: Muscarinic acetylcholine receptor M1 (Homo sapiens) (UniProt P11229); assay: Cholinergic receptor muscarinic 1 (CHRM1) small molecule agonists, cell-based qHTS assay (AID 1963589); also: nearly all actives have a fitted effect of over 35% in size
Procedure, shortened: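 qHTS, 15-point titration, 3 independent runs: compounds pin-transferred onto dye-loaded CHRM1-CHO cells (human M1), calcium fluorescence followed every second to detect agonism.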

[15] = cAMP Responsive Elements (CRE) small molecule agonists, cell-based qHTS assay (AID 1963590)
Procedure, shortened: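 Quantitative HTS for CRE agonists: HEK 293T CRE-bla cells, overnight plating, 3 h compound incubation at 37 C/5% CO2, then 2 h room-temperature LiveBLAzer B/G FRET substrate loading.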

[16] = cAMP Responsive Elements (CRE) small molecule antagonists, cell-based qHTS assay (AID 1963591; active = well fitted inhibition curve with a large enough effect in the signal ratio in the repeat runs, not every such curve was filed as active; the % refers to the signal ratio)
Procedure, shortened: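 Fluorescence intensity from cleaved LiveBLAzer B/G substrate (2 h, room temperature) quantified CRE-bla activity in HEK 293T cells exposed 3 h to compound with 0.25 uM final NKH477.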

[17] = molecular target: Beta-2 adrenergic receptor (Homo sapiens) (UniProt P07550); assay: Adrenergic beta2 receptor (ADRB2) small molecule antagonists, cell-based qHTS assay (AID 1963592); also: series mostly up to about 92 µM; nearly all actives have a fitted effect of over 50% in size
Procedure, shortened: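 Assay format: CHO-ADRB2 cells, 18-20hr seeding at 37C/5% CO2, then compound plus 1nM isoproterenol agonist mix for 0.5hr RT. Homogeneous time-resolved fluorescence cAMP detection after 1hr, expressed as 665/615 nm ratio.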

[18] = molecular target: Beta-2 adrenergic receptor (Homo sapiens) (UniProt P07550); assay: Adrenergic beta2 receptor (ADRB2) small molecule agonists, cell-based qHTS assay (AID 1963593);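 also: CHO cells stably overexpressing human ADRB2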
Procedure, shortened: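 CHO cells stably over-expressing ADRB2 were plated overnight at 37C, then dosed with compounds plus a stimulation mix containing 100uM IBMX and 25uM Ro-20-1724 for 0.5hr at room temperature. cAMP was measured by HTRF competition, 1hr.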

[19] = molecular target: D(2) dopamine receptor (Homo sapiens) (UniProt P14416); assay: Dopamine D2 receptor (DRD2) small molecule agonists, cell-based qHTS assay (AID 1963594); also: nearly all actives have a fitted effect of over 35% in size
Procedure, shortened: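 cAMP accumulation in DRD2-HEK293 cells measured by HTRF after 1 h detection; compounds added 10 min before NKH477 (200nM […]) forskolin-analogue stimulation, 30 min at room temperature, with Ro20-1724 present at 0.1 mM final.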

[20] = molecular target: D(2) dopamine receptor (Homo sapiens) (UniProt P14416); assay: Dopamine D2 receptor (DRD2) small molecule antagonists, cell-based qHTS assay (AID 1963595; active = well fitted inhibition curve with a large enough effect in the signal ratio in the repeat runs, with a control signal flat; the % refers to the signal ratio)
Procedure, shortened: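 In this cell-based antagonist screen, compounds act for 10 min at room temperature before a 30 min challenge with 12 nM quinpirole and 200 nM NKH477. cAMP is quantified by HTRF competition in DRD2-HEK293 cells containing 0.1 mM Ro20-1724.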

Measured: Potency

5-hydroxytryptamine receptor 2A (Homo sapiens), sequence (P28223 whole entry, looked up): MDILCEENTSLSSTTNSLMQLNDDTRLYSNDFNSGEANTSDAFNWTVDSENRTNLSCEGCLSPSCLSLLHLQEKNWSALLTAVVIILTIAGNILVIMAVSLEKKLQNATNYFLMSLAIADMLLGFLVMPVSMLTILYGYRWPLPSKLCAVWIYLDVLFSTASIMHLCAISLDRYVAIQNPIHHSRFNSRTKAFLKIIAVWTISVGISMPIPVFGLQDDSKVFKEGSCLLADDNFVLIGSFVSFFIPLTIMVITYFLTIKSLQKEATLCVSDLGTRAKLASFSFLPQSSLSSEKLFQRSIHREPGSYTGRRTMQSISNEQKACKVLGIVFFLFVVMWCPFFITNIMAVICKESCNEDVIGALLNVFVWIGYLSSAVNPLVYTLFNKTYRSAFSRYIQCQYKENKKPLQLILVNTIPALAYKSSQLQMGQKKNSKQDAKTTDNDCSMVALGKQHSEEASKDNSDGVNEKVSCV
Beta-2 adrenergic receptor (Homo sapiens), sequence (P07550 whole entry, looked up): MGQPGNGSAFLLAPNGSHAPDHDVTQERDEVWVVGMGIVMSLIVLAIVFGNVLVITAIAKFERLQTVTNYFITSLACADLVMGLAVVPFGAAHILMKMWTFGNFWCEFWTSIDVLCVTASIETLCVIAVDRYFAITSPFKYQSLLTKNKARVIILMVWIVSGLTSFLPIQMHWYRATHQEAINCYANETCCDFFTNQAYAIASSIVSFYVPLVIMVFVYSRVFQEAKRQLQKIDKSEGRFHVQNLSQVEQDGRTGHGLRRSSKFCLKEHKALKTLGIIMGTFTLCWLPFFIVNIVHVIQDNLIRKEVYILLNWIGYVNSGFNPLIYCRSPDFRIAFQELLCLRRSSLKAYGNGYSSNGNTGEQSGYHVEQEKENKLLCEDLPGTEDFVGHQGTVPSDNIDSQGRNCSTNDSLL
KiSS-1 receptor (Homo sapiens), sequence (Q969F8 whole entry, looked up): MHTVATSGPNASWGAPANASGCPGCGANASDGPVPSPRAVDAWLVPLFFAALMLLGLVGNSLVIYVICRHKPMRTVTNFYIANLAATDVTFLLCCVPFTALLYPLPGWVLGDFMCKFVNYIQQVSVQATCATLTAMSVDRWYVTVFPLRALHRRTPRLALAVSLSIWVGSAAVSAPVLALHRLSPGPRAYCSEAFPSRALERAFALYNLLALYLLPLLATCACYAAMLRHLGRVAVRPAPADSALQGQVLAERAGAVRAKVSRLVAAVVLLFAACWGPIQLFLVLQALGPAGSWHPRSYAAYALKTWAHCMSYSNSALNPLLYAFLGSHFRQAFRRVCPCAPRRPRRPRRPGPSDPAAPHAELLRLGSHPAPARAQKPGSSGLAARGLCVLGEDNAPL
Muscarinic acetylcholine receptor M1 (Homo sapiens), sequence (P11229 whole entry, looked up): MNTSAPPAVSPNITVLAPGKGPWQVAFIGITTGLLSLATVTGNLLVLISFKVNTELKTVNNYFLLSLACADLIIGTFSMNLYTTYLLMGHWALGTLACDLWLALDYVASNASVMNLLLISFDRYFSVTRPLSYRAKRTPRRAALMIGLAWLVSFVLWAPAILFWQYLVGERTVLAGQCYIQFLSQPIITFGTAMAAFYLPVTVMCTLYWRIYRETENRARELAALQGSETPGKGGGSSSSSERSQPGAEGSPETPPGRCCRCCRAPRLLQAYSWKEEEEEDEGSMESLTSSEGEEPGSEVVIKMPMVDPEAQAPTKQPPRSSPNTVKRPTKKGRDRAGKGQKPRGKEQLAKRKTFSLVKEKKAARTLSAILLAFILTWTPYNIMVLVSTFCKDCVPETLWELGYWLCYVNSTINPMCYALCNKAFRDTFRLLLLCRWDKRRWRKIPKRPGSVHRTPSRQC
Gonadotropin-releasing hormone receptor (Homo sapiens), sequence (P30968 whole entry, looked up): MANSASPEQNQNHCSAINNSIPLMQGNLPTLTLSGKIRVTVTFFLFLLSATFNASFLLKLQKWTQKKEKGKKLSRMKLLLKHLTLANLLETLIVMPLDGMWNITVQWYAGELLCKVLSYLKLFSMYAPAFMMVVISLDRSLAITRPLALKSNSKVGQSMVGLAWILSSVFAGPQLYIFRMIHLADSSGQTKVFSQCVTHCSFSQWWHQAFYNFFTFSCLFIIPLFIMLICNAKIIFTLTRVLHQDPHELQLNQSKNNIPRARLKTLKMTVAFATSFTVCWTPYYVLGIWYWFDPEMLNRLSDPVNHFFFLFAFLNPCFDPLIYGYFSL
D(2) dopamine receptor (Homo sapiens), sequence (P14416 whole entry, looked up): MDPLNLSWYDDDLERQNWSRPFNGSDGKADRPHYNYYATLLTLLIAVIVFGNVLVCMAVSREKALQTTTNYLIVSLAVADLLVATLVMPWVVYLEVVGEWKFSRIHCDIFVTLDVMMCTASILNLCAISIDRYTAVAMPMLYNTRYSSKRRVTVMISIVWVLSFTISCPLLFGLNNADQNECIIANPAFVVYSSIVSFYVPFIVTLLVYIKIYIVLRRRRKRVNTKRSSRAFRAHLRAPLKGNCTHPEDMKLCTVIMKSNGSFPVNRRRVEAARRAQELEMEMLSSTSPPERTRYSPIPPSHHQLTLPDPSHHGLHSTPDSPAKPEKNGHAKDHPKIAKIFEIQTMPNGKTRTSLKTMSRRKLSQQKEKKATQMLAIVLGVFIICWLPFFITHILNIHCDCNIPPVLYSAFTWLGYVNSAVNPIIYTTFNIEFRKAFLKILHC

CC(C)C(O)(c1ccc(OC(F)(F)F)cc1)c1cncnc1 (centres undefined)
inactive: all assays above

CCN(Cc1cccc(S(=O)(=O)O)c1)c1ccc(C(=C2C=CC(=[N+](CC)Cc3cccc(S(=O)(=O)[O-])c3)C=C2)c2ccccc2)cc1
not listed: [16] | [18]
inactive: all other assays above

CCCC(=O)OC
not listed: [18]
inactive: all other assays above

COC(C(=O)O)c1ccccc1 (centres undefined)
not listed: [15]
inactive: all other assays above

CC(C)CCCCCCN
not listed: [18]
inactive: all other assays above

O=C(c1ccccc1)C1CCCCC1
not listed: [18]
inactive: all other assays above

O=P(O)(O)OP(=O)(O)O
not listed: [17] | [18]
inactive: all other assays above

C[C@@]12CCC[C@H]1[C@@H]1CC[C@H]3C[C@@H](O)CC[C@]3(C)[C@H]1CC2
not listed: [17] | [18] | [20]
inactive: all other assays above

CCOC(=O)CC(O)(CC(=O)OCC)C(=O)OCC
not listed: [20]
inactive: all other assays above

CC1=C(C(=O)O)N2C(=O)[C@@H](NC(=O)[C@H](N)c3ccc(O)cc3)[C@H]2SC1
not listed: [18]
inactive: all other assays above

O=C(O)c1cc(C(=O)O)cc(C(=O)O)c1
not listed: [17]
inactive: all other assays above

CCCCCC(CO)CCC (centres undefined)
inactive: all assays above

N#CCCOCCC#N
not listed: [15] | [18]
inactive: all other assays above
